Experimental data: PubChem BioAssay (NCATS)
Records with an inconclusive call do not appear. Activity calls are given as the source filed them. Unless noted, calls follow the shape of the dose curve; as a rule, active = well fitted curve in the direction sought with a large enough effect; inconclusive = small, poorly fitted or top-dose-only effect, or another doubt; inactive = no such curve, though single readings can be large; an effect the other way counts as inactive or inconclusive.

Tests used:
[1] = AP1 Signaling Pathway (AID 357; active = well fitted curve in either direction with a large enough effect, not every such curve was filed as active;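 also: ME-180 reporter cells stimulated with EGF at its EC50 level; % is scaled to controls: 0 for no effect and ±100 for the full control effect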); conditions: ME-180 AP-1-bla reporter, EGF-induced, beta-lactamase ratio, 5 h; at 7.69 µM (top of the series) unless noted
Procedure, shortened: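 Titration-series screen for positive or negative modulators of EC50 EGF-induced signaling in ME-180 cells carrying an AP-1-driven beta-lactamase reporter. After 5 hours at 37 degrees Celsius, CCF4 460nm/530nm emission ratio gave %Activity; AC50 values derived.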

[2] = NFAT Signaling Pathway (AID 444; active = well fitted curve in either direction with a large enough effect, not every such curve was filed as active;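 also: carbachol stimulus at about its EC50 of 1 µM final; % is scaled to controls: 0 for no effect and ±100 for the full control effect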); conditions: Jurkat NFAT-bla M1, carbachol, beta-lactamase ratio, 5 h; at 7.69 µM (top of the series) unless noted
Procedure, shortened: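 Jurkat cells with NFAT-driven β-lactamase reporter and co-expressed M1 receptor, stimulated with carbachol (final 1 uM, ~EC50), compound titration, 5 h at 37 °C. CCF4 loaded 1 h at RT; 460/530 nm ratio gave %activity and AC50.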

[3] = Stat Signaling Pathway (AID 446; active = well fitted curve in either direction with a large enough effect, not every such curve was filed as active;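 also: ME-180 cervical cancer cells given 40 pM IL-6 alongside compound; SIE-controlled beta-lactamase reporter measured as 460/530 nm FRET emission ratio; % is scaled to controls: 0 for no effect and ±100 for the full control effect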); conditions: ME-180 (cervical carcinoma) SIE beta-lactamase reporter, IL-6 stimulated, 5 h; at 7.69 µM (top of the series) unless noted
Procedure, shortened: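 IL-6/STAT signaling read in ME-180 cells via an SIE beta-lactamase reporter. Stimulus was 40 pM IL-6 (its AC50) for 5 hrs, so both activation and inhibition register.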

[4] = biological target: Glucocorticoid receptor (Homo sapiens) (UniProt P04150); experiment: GR-GFP Redistribution (AID 450;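 active = compounds whose dose series gives a full or clear partial fitted curve of increased nuclear translocation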; also: potency is read from the fitted curve at half-maximal effect); conditions: U2OS GR-GFP nuclear translocation, laser cytometry, 2 h
Chain of Glucocorticoid receptor (Homo sapiens) (P04150 whole entry, looked up, the tested form may be a part): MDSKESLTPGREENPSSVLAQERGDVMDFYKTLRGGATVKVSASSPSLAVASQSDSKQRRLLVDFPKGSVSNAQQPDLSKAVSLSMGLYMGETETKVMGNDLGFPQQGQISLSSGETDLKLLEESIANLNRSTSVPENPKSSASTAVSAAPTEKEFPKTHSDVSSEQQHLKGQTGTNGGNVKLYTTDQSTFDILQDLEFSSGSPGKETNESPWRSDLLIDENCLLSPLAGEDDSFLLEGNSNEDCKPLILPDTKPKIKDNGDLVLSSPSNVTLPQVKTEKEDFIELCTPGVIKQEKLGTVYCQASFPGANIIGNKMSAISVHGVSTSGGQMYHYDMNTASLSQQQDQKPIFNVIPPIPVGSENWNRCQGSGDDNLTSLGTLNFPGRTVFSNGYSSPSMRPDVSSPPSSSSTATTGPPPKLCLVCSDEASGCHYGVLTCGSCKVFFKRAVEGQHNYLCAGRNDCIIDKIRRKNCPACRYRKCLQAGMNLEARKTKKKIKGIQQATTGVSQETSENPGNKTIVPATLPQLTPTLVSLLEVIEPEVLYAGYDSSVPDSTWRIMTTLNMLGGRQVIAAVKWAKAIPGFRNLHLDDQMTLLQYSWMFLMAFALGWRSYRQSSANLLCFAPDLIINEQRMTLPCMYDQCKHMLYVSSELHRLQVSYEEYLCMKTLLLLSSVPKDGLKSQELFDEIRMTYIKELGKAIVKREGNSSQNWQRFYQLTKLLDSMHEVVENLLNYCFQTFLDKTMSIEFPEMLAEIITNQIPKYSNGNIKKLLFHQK

[5] = biological target: Glucocorticoid receptor (Homo sapiens) (UniProt P04150); experiment: GR-EFC Redistribution (AID 451; calls by dose curve; also: potency is read from the fitted curve at half-maximal effect); conditions: CHO-K1 GR-EFC translocation, beta-gal luminescence, 2 h
Procedure, shortened: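 CHO-K1 cells expressing nuclear EA and GR-ED fragments of b-gal; compounds titrated up to 46 uM final, 2 h at 37 C. GR nuclear translocation read as complemented b-gal luminescence after 1 h RT detection.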

[6] = biological target: Mitogen-activated protein kinase 10 (Mus musculus) (UniProt Q61831); experiment: JNK3 AlphaScreen Assay (AID 530; active = well fitted curve in either direction with a large enough effect, not every such curve was filed as active;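 also: kinase came from lysate of stimulated human HepG2 cells; signal reports phosphorylation of biotinylated GST-cJun 1-79 at Ser73 with 10 µM ATP; % is scaled to controls: 0 for no effect and ±100 for the full control effect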)
Procedure, shortened: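 qHTS format: compounds tested as titrations against IL-1beta/TNF-alpha-activated HepG2 lysate JNK3 with biotin-GST-cJun substrate and 10 uM ATP at room temperature. Loss of anti-phospho-cJun AlphaScreen signal indicates inhibition.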

[7] = biological target: 3',5'-cyclic-AMP phosphodiesterase 4B (Homo sapiens) (UniProt Q07343); experiment: qHTS Assay for Inhibitors of PDE-IV (AID 607; active = well fitted activation curve with a large enough effect in the main read-out, with a control signal flat, not every such curve was filed as active; also: % of control where 0% means no effect)
Chain of 3',5'-cyclic-AMP phosphodiesterase 4B (Homo sapiens) (Q07343 whole entry, looked up): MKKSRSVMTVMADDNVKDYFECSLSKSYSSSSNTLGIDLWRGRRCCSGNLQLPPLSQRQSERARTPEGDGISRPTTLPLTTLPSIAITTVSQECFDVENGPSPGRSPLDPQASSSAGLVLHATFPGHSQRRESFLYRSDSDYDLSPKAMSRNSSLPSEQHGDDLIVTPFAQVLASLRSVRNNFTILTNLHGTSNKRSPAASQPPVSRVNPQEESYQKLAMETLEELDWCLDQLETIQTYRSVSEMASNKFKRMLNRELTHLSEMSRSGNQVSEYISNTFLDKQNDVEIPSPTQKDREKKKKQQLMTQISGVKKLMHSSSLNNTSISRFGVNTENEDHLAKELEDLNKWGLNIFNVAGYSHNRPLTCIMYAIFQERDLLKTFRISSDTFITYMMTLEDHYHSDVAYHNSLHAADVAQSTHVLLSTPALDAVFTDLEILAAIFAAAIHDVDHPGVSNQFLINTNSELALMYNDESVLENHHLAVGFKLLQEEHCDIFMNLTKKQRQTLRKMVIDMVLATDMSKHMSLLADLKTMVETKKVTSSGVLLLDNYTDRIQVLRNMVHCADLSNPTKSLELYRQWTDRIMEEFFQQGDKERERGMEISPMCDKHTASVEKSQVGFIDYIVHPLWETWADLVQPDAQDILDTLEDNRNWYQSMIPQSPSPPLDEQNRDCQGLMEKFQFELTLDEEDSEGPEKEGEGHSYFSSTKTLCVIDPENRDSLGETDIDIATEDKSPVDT
Procedure, shortened: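 Live HEK293 cells with a modified cyclic nucleotide-gated (CNG) channel report intracellular cAMP via membrane-potential dye fluorescence (ex 535/em 590 nm). Endogenous PDE-IV was targeted. Compounds were tested at up to 22.9 uM final; RO 20-1724 100 uM served as control.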

[8] = biological target: Guanine nucleotide-binding protein G(i) subunit alpha-1 (Homo sapiens) (UniProt P63096); experiment: qHTS Assay for Inhibitors of RGS12 GoLoco Motif Activity (Green Fluorophore) (AID 879);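 also: 0% = labeled peptide with Gαi1 and full inhibition = labeled peptide alone without protein; negative values mean loss of peptide binding seen as reduced polarization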
Procedure, shortened: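 Fluorescence polarization assay: 50 nM Gαi1 with 10 nM FITC-labeled RGS12 GoLoco peptide in 10 mM Tris pH 7.5, 150 mM NaCl, 0.1 mM GDP, 0.05% NP40, 10 min at room temperature with compound.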

[9] = qHTS Assay for Identification of Small Molecule Agonists for Thrombopoietin (TPO) Signaling Pathway (AID 917); also: % is scaled to controls: 0 for no effect and ±100 for the full control effect
Procedure, shortened: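 Luminescence from a Glycoprotein IIb promoter–driven luciferase reporter served as read-out in murine Ba/F3 cells carrying the human TPO receptor. Cells, deprived of IL-3 overnight, received compounds with 26 pM TPO and were incubated 24 hrs at 37 C.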

[10] = biological target: Muscarinic acetylcholine receptor M1 (Rattus norvegicus) (UniProt P08482); experiment: qHTS Assay for Antagonists of Acetylcholine Muscarinic M1 Receptor: Kinetic Measurement of Intracellular Calcium Response (AID 943);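 also: Fluo-4 calcium signal as peak divided by basal fluorescence over 4 min; nearly all actives have a fitted effect of over 75% in size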
Chain of Muscarinic acetylcholine receptor M1 (Rattus norvegicus) (P08482 whole entry, looked up): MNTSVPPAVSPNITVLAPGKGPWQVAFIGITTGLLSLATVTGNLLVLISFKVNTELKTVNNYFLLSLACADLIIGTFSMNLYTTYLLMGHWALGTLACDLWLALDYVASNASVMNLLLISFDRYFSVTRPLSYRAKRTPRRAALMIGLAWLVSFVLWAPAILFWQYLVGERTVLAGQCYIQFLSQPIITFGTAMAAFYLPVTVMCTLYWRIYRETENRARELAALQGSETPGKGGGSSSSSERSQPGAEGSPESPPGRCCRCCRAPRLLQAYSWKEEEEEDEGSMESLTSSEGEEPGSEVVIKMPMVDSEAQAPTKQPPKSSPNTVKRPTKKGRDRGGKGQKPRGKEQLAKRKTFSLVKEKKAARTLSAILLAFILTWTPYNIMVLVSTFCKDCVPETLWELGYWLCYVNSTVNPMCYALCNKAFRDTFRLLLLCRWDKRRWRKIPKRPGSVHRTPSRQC
Procedure, shortened: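 CHO cells stably expressing rat M1 were loaded with no-wash Fluo-4 dye for 1 h at 37C, pre-incubated 10 min with compound, then challenged with EC80 carbachol (100 nM final); kinetic calcium read 4 min, peak/basal ratio.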

[11] = biological target: Muscarinic acetylcholine receptor M1 (Rattus norvegicus) (UniProt P08482); experiment: qHTS Assay for Antagonists of Acetylcholine Muscarinic M1 Receptor: Measurement of IP-One Response (AID 944); also: nearly all actives have a fitted effect of over 75% in size
Procedure, shortened: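 CHO cells expressing rat M1 receptor, recovered overnight, were pre-incubated 10 min with compound, then stimulated 30 min with carbachol at EC80 (200 nM) in LiCl-containing buffer, pH 7.4. IP1 accumulation was read by HTRF (620/665 nm).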

[12] = biological target: Pyruvate kinase (Leishmania mexicana) (UniProt Q27686); experiment: qHTS Validation Assay for Inhibitors of Leishmania Mexicana Pyruvate Kinase (AID 945);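 also: 0% = DMSO only neutral control wells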
Chain of Pyruvate kinase (Leishmania mexicana) (Q27686 2-499 E452W): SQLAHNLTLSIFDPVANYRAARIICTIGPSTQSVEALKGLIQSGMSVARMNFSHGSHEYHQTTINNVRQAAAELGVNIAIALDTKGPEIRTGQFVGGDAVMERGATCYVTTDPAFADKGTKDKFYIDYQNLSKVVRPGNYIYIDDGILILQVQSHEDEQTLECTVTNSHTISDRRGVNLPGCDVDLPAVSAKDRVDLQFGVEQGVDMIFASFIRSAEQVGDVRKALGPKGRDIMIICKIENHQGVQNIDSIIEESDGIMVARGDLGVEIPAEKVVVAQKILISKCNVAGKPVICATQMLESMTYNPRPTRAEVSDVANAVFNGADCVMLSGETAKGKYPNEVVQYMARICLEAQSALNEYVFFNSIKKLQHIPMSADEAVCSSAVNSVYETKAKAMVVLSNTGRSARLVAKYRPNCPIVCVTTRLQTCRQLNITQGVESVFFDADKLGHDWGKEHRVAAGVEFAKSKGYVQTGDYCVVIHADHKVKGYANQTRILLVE
Procedure, shortened: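 Eight-point qHTS titrations; enzyme 0.2 nM LmPYK (E451W mutant); substrates 0.5 mM PEP, 0.1 mM ADP; 7 mM MgCl2; 1 h room temperature; PKLight luminescence normalized to neutral control.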

[13] = biological target: Pyruvate kinase PKM (Homo sapiens) (UniProt P14618); experiment: qHTS Assay for Activators of Human Muscle Pyruvate Kinase (AID 954; active = well fitted curve in the direction sought with a large enough effect, not every such curve was filed as active;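 also: 0% = uninhibited enzyme and -100% = no enzyme or full thiadiazolimine inhibition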)
Procedure, shortened: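 Enzyme was run at intermediate activity so both inhibitors and activators could be detected. ATP formed from ADP and PEP by 0.1 nM human PKM2 during a 1 h room-temperature incubation was quantified by coupled luciferase luminescence.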

[14] = biological target: Alpha-galactosidase A (Homo sapiens) (UniProt P06280); experiment: Counterscreen for Glucocerebrosidase Inhibitors: qHTS Assay for Human alpha-Galactosidase at pH 4.5 (AID 992); also: 0% is about no effect
Procedure, shortened: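 Read-out is 4-methylumbelliferone fluorescence (365 nm excitation, 440 nm emission) after a pH 10 NaOH/glycine stop. Reactions held 2 nM enzyme and 80 uM substrate at pH 4.5 for 20 min at room temperature.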

[15] = biological target: alpha-glucosidase (Oryza sativa, rice) (UniProt Q653V4); experiment: Counterscreen for Glucocerebrosidase Inhibitors: qHTS Assay for Rice alpha-Glucosidase at pH 5.0 (AID 997);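 also: 0% = full activity with enzyme and -100% = basal without enzyme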
Procedure, shortened: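 Rice alpha-glucosidase (4 nM final) with 400 uM 4-methylumbelliferyl-alpha-D-glucopyranoside in citrate buffer pH 5.0, 20 min at room temperature, stopped at pH 10; fluorescence 365/440 nm, compounds 0.7 nM–77 uM, AC50 from Hill fits.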

[16] = biological target: DNA repair nuclease/redox regulator APEX1 (Homo sapiens) (UniProt P27695); experiment: qHTS Validation Assay for Inhibitors of the Human Apurinic/apyrimidinic Endonuclease 1 (APE1) (AID 1705)
Procedure, shortened: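 qHTS, 1536-well. APE1 + cpd 15 min RT → 50 nM TAMRA/BHQ-2 THF-abasic dsDNA substrate → kinetic fluorescence, 3 reads/60 s; delta(read3−read1) = reaction progress. No-enzyme buffer = negative control.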

[17] = Counterscreen for APE1 Inhibitors: Fluorescent Dye Displacement Validation Assay (AID 1707);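 also: plate controls were ThO with dsDNA and no compound for no effect and ThO without dsDNA for full effect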
Procedure, shortened: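 ThO 250 nM + dsDNA 50 nM (THF abasic site, 5'-TAMRA), Tris-HCl pH7.5/50mM NaCl/2 mM MgCl2/0.01% Tween-20; compounds pin-transferred; ex 480/em 540 nm endpoint. Neutral = no compound; no-DNA ThO wells = negative control.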

[18] = biological target: Endonuclease 4 (Escherichia coli (strain K12)) (UniProt P0A6C1); experiment: Counterscreen for APE1 Inhibitors: qHTS Validation Assay for Inhibitors of Endonuclease IV (AID 1708); also: % is scaled to controls: 0 for no effect and ±100 for the full control effect
Procedure, shortened: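 Cleavage of a quenched abasic-site DNA duplex (50 nM, 5'-TAMRA, 3'-BHQ-2) by 2 nM enzyme is followed as fluorescence increase. Compounds are preincubated with enzyme 15 min at room temperature before substrate addition.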

[19] = qHTS for differential inhibitors of proliferation of Plasmodium falciparum line D10 (AID 1877);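 also: parasites grown with compound for 72 h before DNA staining; plate controls were vehicle wells for no effect and reference inhibitor wells for full effect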
[20] = qHTS for differential inhibitors of proliferation of Plasmodium falciparum line Dd2 (AID 1882); conditions: Potency: Plasmodium falciparum Dd2 proliferation inhibition;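 also: compound exposure of 72 h on infected erythrocytes; plate controls were DMSO vehicle for no effect and 0.29 µM artemisinin for full effect; nearly all actives have a fitted effect of over 65% in size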
Procedure, shortened: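 SYBR Green I DNA fluorescence read-out, ex 485/em 535 nm. Signals were normalized to 0.29 uM artemisinin and DMSO wells, then corrected using vehicle-only plates flanking each stack. Parasite growth ran 72 h in erythrocytes before lysis.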

[21] = biological target: Ferritin light chain (Equus caballus) (UniProt P02791); experiment: qHTS Validation Assay for Identification of Novel General Anesthetics (AID 2323); also: % is scaled to controls: 0 for no effect and ±100 for the full control effect
Chain of Ferritin light chain (Equus caballus) (P02791 2-175 limits assumed): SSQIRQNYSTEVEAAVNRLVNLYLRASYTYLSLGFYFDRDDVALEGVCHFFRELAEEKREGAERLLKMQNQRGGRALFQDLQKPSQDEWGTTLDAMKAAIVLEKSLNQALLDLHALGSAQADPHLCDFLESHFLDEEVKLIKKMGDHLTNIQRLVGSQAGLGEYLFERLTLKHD
Procedure, shortened: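 Fluorescence at 535 nm (excitation 380 nm) reported loss of 1-AMA binding to horse-spleen apoferritin (10 uM) in PBS with 50% saturated 1-aminoanthracene, after 10 min room-temperature incubation with compound; values from Hill fits of normalized response.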

[22] = biological target: ATP-dependent DNA helicase Q1 (Homo sapiens) (UniProt P46063); experiment: qHTS Validation Assay for Inhibitors of RecQ-Like Dna Helicase 1 (RECQ1) (AID 2353);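 also: plate controls were DMSO vehicle for no effect and enzyme-free control for full effect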
Procedure, shortened: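 50 nM RECQ1T1 preincubated 15 min with compound in Tris pH 8.0 buffer with MgCl2, DTT, Tween-20 and 2.5 ug/ml poly(dI-dC); started with 200 nM TAMRA/BHQ-2 forked duplex and 2 mM ATP. Unwinding read as fluorescence (525/598 nm), two reads 2 h apart.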

[23] = Validation screen for small molecules that induce DNA re-replication in MCF 10A normal breast cells (AID 463097); also: 0% is about no effect; nearly all actives have a fitted effect of over 60% in size
Procedure, shortened: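 Image-based qHTS: normal breast cells are incubated with compound for 48 hr, stained with Hoechst, and scanned for total nuclear fluorescence. Compounds raising the fraction of nuclei with elevated DNA content count as re-replication inducers.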

[24] = Quantitative high throughput screen for delayed death inhibitors of the malarial parasite plastid, 48 hour incubation (AID 488752); also: % is scaled to controls: 0 for no effect and ±100 for the full control effect; nearly all actives have a fitted effect of over 65% in size
Procedure, shortened: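 Erythrocytes infected with P. falciparum carrying an integrated firefly luciferase reporter (2% hematocrit, 0.1% parasitemia final) were exposed to compounds in RPMI 1640/0.5% Albumax for 48 h at 37 C, 5% CO2. Growth inhibition was scored as reduced luminescence.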

[25] = biological target: Transient receptor potential cation channel subfamily V member 1 (Homo sapiens) (UniProt Q8NER1); experiment: HTS Assay for Compounds that Act as Enhancers of the Vanilloid Receptor 1 (AID 488979); also: 0% is about no effect
Chain of Transient receptor potential cation channel subfamily V member 1 (Homo sapiens) (Q8NER1 whole entry, looked up): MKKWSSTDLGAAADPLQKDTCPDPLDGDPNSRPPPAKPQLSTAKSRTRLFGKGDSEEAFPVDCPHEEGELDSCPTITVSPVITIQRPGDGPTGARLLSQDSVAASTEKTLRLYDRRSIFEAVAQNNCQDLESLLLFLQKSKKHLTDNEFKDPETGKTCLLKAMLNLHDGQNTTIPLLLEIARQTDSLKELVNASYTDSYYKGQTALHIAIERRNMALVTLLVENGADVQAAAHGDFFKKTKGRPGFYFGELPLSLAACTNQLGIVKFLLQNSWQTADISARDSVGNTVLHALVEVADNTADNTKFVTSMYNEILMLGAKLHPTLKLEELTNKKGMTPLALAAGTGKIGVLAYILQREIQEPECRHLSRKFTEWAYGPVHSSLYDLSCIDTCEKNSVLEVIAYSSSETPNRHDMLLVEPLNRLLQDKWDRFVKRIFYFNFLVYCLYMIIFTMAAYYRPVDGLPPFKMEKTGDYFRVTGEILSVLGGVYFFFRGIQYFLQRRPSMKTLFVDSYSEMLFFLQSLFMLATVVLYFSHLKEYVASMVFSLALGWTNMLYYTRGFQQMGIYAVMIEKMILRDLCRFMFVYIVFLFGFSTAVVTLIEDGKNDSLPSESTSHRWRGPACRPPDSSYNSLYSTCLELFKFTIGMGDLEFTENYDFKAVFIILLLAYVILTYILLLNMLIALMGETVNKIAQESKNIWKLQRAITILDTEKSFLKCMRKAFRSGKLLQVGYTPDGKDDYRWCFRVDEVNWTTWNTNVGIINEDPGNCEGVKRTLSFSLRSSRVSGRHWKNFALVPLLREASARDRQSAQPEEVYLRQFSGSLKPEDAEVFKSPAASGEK
Procedure, shortened: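 TRPV1 cells loaded with Fluo-8 calcium dye; compound added and Ca2+ signal (ex 480/em 520 nm) followed 3 min, then capsaicin at EC20 added and read 2 more min to detect enhancement.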

[26] = biological target: Thyrotropin receptor (Homo sapiens) (UniProt P16473); experiment: qHTS Assay for Antagonists of the Thyroid Stimulating Hormone Receptor (AID 488980); also: 0% is about no effect
Procedure, shortened: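 Readout is cAMP by HTRF competition between cellular cAMP and cAMP-d2 for a cryptate-labelled antibody. Antagonism was assessed in TSHR-transfected HEK293 cells stimulated with 4 nM TSH (EC80, final) in the presence of RO 20-1724.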

[27] = biological target: Thyrotropin-releasing hormone receptor (Homo sapiens) (UniProt P34981); experiment: qHTS for Small Molecule Agonists and Allosteric Enhancers of Human TRH Receptor: Validation Screen for Agonists (AID 493127;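 active = calcium activation more than 3 SD above the typical response in the agonist read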;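 also: intracellular calcium rise by fluo-8 fluorescence before TRH EC20 addition; 0% is about no effect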); conditions: TRH receptor agonist cell assay; at 2 µM; stronger effect = higher value
Procedure, shortened: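 TRHR-expressing cells were plated overnight in serum-containing medium, then loaded with fluo-8 calcium dye at room temperature for 30 min–1.5 h. After a 10 s baseline, compound was pin-transferred and calcium fluorescence (ex 480/em 530) read kinetically for agonist response.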

[28] = biological target: Galactokinase (Homo sapiens) (UniProt P51570); experiment: qHTS Validation Assay for Inhibitors of Human Galactokinase (GALK) (AID 493189); also: 0% is about no effect
Chain of Galactokinase (Homo sapiens) (P51570 whole entry, looked up): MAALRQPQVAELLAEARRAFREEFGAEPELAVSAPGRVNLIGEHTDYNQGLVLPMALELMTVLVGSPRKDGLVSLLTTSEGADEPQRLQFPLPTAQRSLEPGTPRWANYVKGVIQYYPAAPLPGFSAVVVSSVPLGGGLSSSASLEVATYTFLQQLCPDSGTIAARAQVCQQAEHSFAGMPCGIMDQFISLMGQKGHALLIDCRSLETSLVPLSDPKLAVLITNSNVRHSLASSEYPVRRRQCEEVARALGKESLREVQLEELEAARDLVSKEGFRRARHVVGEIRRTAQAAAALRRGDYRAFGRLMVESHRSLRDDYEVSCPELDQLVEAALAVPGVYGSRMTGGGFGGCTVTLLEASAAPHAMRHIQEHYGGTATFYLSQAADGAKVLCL
Procedure, shortened: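 5 nM GALK / 100 uM galactose / 35 uM ATP, 20 mM HEPES pH8.0, 5 mM MgCl2, 60 mM NaCl, 1 mM DTT, 0.01% BSA (final). RT 1 h; Kinase-Glo Plus luminescence.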

[29] = Validation screen for small molecules that induce DNA re-replication in SW480 colon adenocarcinoma cells (AID 504364); also: 0% is about no effect
Procedure, shortened: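 SW480 cells seeded at 250 per well were exposed to compound or DMSO for 48 hr at 37 C, 5% CO2, then stained with Hoechst for 40 min. DNA content per nucleus was imaged (405 nm ex, 500-530 nm em).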

[30] = biological target: Voltage-gated inwardly rectifying potassium channel KCNH2 (Homo sapiens) (UniProt Q12809); experiment: qHTS Assay for Small Molecule Inhibitors of the Human hERG Channel Activity (AID 588834);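 also: top concentration of the series differs between compounds; % is scaled to controls: 0 for no effect and ±100 for the full control effect; lower thallium flux fluorescence means stronger hERG block; nearly all actives have a fitted effect of over 50% in size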
Chain of Voltage-gated inwardly rectifying potassium channel KCNH2 (Homo sapiens) (Q12809 whole entry, looked up): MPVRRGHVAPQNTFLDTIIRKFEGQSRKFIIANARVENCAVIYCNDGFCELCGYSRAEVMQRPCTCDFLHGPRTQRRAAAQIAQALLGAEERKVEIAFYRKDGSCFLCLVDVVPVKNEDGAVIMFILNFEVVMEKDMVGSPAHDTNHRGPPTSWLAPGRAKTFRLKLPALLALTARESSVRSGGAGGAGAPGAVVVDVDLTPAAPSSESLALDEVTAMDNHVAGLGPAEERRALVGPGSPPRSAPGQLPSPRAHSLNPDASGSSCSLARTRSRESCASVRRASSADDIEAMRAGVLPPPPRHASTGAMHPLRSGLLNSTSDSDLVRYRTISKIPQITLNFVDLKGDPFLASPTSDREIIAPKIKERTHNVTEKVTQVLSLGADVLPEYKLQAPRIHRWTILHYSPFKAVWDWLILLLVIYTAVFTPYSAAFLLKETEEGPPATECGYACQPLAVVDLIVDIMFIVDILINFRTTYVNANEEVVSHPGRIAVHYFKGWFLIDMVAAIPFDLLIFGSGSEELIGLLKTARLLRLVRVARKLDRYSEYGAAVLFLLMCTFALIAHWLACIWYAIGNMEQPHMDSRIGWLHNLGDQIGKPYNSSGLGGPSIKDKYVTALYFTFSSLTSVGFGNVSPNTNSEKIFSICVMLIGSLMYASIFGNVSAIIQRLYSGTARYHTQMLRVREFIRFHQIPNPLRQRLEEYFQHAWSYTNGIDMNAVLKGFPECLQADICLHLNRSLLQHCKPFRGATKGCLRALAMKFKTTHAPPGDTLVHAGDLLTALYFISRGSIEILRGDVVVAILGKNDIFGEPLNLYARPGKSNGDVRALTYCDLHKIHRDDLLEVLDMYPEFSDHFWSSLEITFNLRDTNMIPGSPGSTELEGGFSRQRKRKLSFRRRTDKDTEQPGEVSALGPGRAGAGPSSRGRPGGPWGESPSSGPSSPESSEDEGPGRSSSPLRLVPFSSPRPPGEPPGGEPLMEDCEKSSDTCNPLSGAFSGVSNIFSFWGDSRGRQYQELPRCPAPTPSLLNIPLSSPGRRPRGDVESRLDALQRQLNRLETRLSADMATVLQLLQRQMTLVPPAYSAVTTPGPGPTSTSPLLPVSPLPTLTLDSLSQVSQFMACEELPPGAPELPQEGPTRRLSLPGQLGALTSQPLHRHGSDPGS
Procedure, shortened: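 hERG-BacMam U2OS, 2000 cells/well; 0.7X FluxOR loading 1 hr RT dark; cpd ~10 min 37 °C; stim buffer; FDSS fluorescence 2 min @ 1 s; AC50 Hill fit.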

COc1ccc2c(c1)c(CC(=O)O)c(C)n2Cc1ccc(F)cc1
inactive: activity change, negative = inhibition [1] 1.56% [at 38 µM] | activity change, negative = inhibition [2] 6.06% [at 38 µM] | activity, negative = inhibition [3] 11.9% [at 38 µM] | Potency [4] > 46 µM | Potency [5] > 46 µM | outcome [6] | Potency [7] | outcome [8] | outcome [9] | Potency [10] | Potency [11] | Potency [12] | outcome [13] | outcome [14] | outcome [15] | Potency [16] | Potency [17] | outcome [18] | Potency [19] | Potency [20] | outcome [21] | Potency [22] | outcome [23] | Potency [24] | outcome [25] | outcome [26] | activation [27] 1.38% | outcome [28] | outcome [29] | Potency [30]
